# Measured values reported in PubChem BioAssay.
# Values joined by “and” are separate entries in the source; they are usually repeats but may differ in a detail not shown here. Identical values can stand only once. Active and inactive are the calls of the source. Unless noted, no stated cut-off is given here; in the data, active means inhibition above about 80%; inactive means the rest.
# Columns and labels:
# [1] = sensitizers of A549 cells to miR-34 induction, primary screen, imaging, A549 dox-inducible miR-34, nuclei and caspase counts (AID 1347080;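 active means compounds whose cell count with miR-34 switched on is under 0.7 times the count with it off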); conditions: A549 miR-34 inducible, Hoechst nuclei count, 48 h
# [2] = survival rescue of mitochondrial mutant cells in low glucose, primary screen, MELAS cybrids, Rieske KO mouse fibroblasts, CellTiter-Glo (AID 1508586;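 active means mean z-score across replicates of 1.96 or higher in either the MELAS or the Rieske mutant cell line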;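 further: z relative to plate mean and SD of compound and empty wells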)
# [3] = LFS_MB_P medulloblastoma growth inhibition, cell-based, chromothripsis tumors, cisplatin or BGB combos (AID 1671449); conditions: LFS_MB_P medulloblastoma cells;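 further: cells exposed for 96 hours; 0% = vehicle DMSO and 100% = killing by high DMSO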
# [4] = HDN33 neuroblastoma growth inhibition, cell-based, chromothripsis tumors, cisplatin or BGB combos (AID 1671450); conditions: HDN33 neuroblastoma cells, stronger effect = higher value;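 further: cells exposed to compound for four days; 0% = vehicle DMSO and 100% = cell killing by high DMSO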
# [5] = ICB984 medulloblastoma cell growth inhibition, synergistic combos for chromothripsis tumors, cisplatin or BGB combos (AID 1671451; call rule not given here;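 further: cells exposed for 96 hours before readout; 0% = vehicle DMSO and 100% = killing by high DMSO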); conditions: ICB984 medulloblastoma cells, drug combinations, stronger effect = higher value
# [6] = LFS_MB_1R medulloblastoma cell growth inhibition, synergistic combos for chromothripsis tumors, cisplatin or BGB combos (AID 1671452); conditions: LFS_MB_1R medulloblastoma cells, stronger effect = higher value;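 further: cells exposed for 96 hours before readout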
# [7] = HTB85 osteosarcoma cell growth inhibition, synergistic combos for chromothripsis tumors, BGB or cisplatin IC20 combos (AID 1671453); conditions: HTB85 osteosarcoma cells, drug combinations, stronger effect = higher value;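 further: cells exposed for 96 hours before readout; 0% = vehicle DMSO and 100% = high DMSO killing control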
# [8] = CRL2098 osteosarcoma cell growth inhibition, synergistic combos for chromothripsis tumors, BGB or cisplatin IC20 combos (AID 1671454); conditions: CRL2098 osteosarcoma cells, drug combinations, stronger effect = higher value;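 further: cells exposed for 96 h before readout; 0% = vehicle DMSO and 100% = killing by high DMSO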
# [9] = HD-MB03 medulloblastoma cell growth inhibition, synergistic combos for chromothripsis tumors, BGB or cisplatin IC20 combos (AID 1671455; in the data active means inhibition above about 83%;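 further: 0% = vehicle DMSO and 100% = high DMSO as cytotoxic control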); conditions: HD-MB03 medulloblastoma cells, stronger effect = higher value
# [10] = UWB1.289 ovarian carcinoma cell growth inhibition, synergistic combos for chromothripsis tumors, BGB or cisplatin combos (AID 1671456); conditions: UWB1.289 ovarian carcinoma cells, stronger effect = higher value;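 further: cells exposed to compound for four days; 0% = vehicle DMSO and 100% = killing by high DMSO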
# [11] = LFS_MB_2R medulloblastoma cell growth inhibition, synergistic combos for chromothripsis tumors, cisplatin combos (AID 1671457); conditions: LFS_MB_2R medulloblastoma cells, stronger effect = higher value;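 further: cells exposed to compound for four days before readout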
# [12] = MDA-MB-436 breast carcinoma cell growth inhibition, synergistic combos for chromothripsis tumors, BGB or cisplatin combos (AID 1671458; call rule not given here;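 further: cells exposed for 96 hours; 0% = vehicle DMSO and 100% = killing by high DMSO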); conditions: MDA-MB-436 breast carcinoma growth inhibition, drug combinations, stronger effect = higher value
# [13] = UWB1.289_BRCA1 ovarian cancer growth, cell-based, BGB or cisplatin combinations (AID 1671459); conditions: UWB1.289 BRCA1 ovarian carcinoma, drug combinations, stronger effect = higher value
# [14] = human astrocyte viability loss, single and combined drugs, cytotoxicity control for chromothriptic childhood tumor combination screen, cell-based, BGB or cisplatin IC20 combos (AID 1671460); conditions: Human astrocytes, drug combinations, stronger effect = higher value;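 further: cells exposed to compounds for 96 hours before viability readout; 0% = vehicle and 100% = killing control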
# [15] = growth inhibition of BT084 medulloblastoma cells, cell-based, ICGC_MB145, cisplatin and BGB IC40 combos (AID 1671461); conditions: drug combinations, stronger effect = higher value;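 further: cells exposed to drugs for 96 hours; 0% = vehicle DMSO and 100% = high DMSO full killing control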
# [16] = growth inhibition of RCMB18 medulloblastoma cells, cell-based, cisplatin and BGB IC40 combos (AID 1671462); conditions: stronger effect = higher value;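 further: cells exposed to compound for four days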
# [17] = growth inhibition of CRL1545 osteosarcoma cells, cell-based, cisplatin and BGB IC20 combos (AID 1671464); conditions: stronger effect = higher value;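 further: cells exposed to compound for 96 hours before readout; 0% = vehicle DMSO and 100% = high DMSO killing control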
# [18] = measured here: combination with BGB IC40, at 0.05 µM
# [19] = measured here: with BGB IC20 combination, at 0.5 µM
# [20] = measured here: with cisplatin IC20 combination, at 0.5 µM
# [21] = measured here: combination with cisplatin, at 0.5 µM
# [22] = measured here: combination with cisplatin, at 5 µM
compound,measurement,setting,value
CN(C)CC(=O)Nc1ccc2[nH]c(=O)c3ccccc3c2c1,fold change,"[1]; stronger effect = lower value, cell number ratio, induced over uninduced",0.941 (inactive) and 0.916 (inactive)
same,fold change,[1]; measured here: relative caspase fold change +Dox/-Dox,0.694 and 0.571
same,cell count,"[1]; measured here: total cells with miR-34 induction, stronger effect = lower value",5000 and 7760
same,cell count,[1]; measured here: total cells without miR-34 induction,5310 and 8470
same,z-score,"[2]; MELAS cybrid survival, CellTiter-Glo 48 h, stronger effect = higher value",-0.15 (inactive) and -0.352 (inactive)
same,z-score,"[2]; Rieske KO mouse fibroblast survival, CellTiter-Glo 72 h",-0.197 and 0.819
same,inhibition,"[3]; at 0.5 µM, stronger effect = higher value",-18.5% (inactive) and -17% (inactive) and -7.46% (inactive)
same,inhibition,"[3]; measured here: combination with BGB IC20, at 0.005 µM",12.4% and -8.96% and -31.5%
same,inhibition,"[3]; measured here: combination with BGB IC40, at 0.005 µM",-19.5% and -21.6% and -39.4%
same,inhibition,[3]; [18],-14.8% and -27.5% and -40.5%
same,inhibition,"[3]; measured here: combination with cisplatin, at 0.5 µM, stronger effect = higher value",-45.3% and -39.5% and -30.4%
same,inhibition,"[3]; measured here: combination with cisplatin, at 5 µM, stronger effect = higher value",4.17% and -17.8% and -4.6%
same,inhibition,"[4]; BGB combo, at 5 µM",7.32% and -6.67% and -9.33%
same,inhibition,[4]; at 0.5 µM,6.02% (inactive) and -1.05% (inactive) and -19% (inactive)
same,inhibition,"[4]; cisplatin combo, at 5 µM",17.1% and 1.58% and -10.8%
same,inhibition,[4]; [19],-3% and -3.63% and -21.1%
same,inhibition,[4]; [20],16.9% and 5.73% and -18.5%
same,inhibition,"[4]; single agent, at 5 µM",15.5% and 10.2% and 30.1%
same,inhibition,"[5]; BGB IC20 combo, at 0.005 µM",-13.3% and -2.95% and -7.79%
same,inhibition,"[5]; BGB IC40 combo, at 0.005 µM",-17% and -47.2% and -17.2%
same,inhibition,"[5]; BGB IC40 combo, at 0.05 µM",-0.058% and 4.16% and -0.711%
same,inhibition,[5]; at 0.5 µM,-28.4% (inactive) and -20.4% (inactive) and -5.86% (inactive)
same,inhibition,"[5]; cisplatin combo, at 0.05 µM",-2.85% and 1.48% and -4.33%
same,inhibition,"[5]; cisplatin combo, at 0.5 µM",-27.2% and -5.09% and 16.6%
same,inhibition,"[5]; cisplatin combo, at 5 µM",-20% and -21% and -0.405%
same,inhibition,"[5]; measured here: 5 uM single agent, at 5 µM",-18.7% and -14.3% and -10.6%
same,inhibition,[6]; at 0.5 µM,-13.8% (inactive) and -13.5% (inactive) and -14% (inactive)
same,inhibition,[6]; [18],-3.83% and -23.1% and -25.7%
same,inhibition,[6]; [21],0.486% and -10.2% and -9.3%
same,inhibition,[6]; [22],-18.1% and 3.23% and -15.4%
same,inhibition,[7]; at 0.5 µM,-2.64% (inactive) and 6.11% (inactive) and -9.79% (inactive)
same,inhibition,"[7]; measured here: with BGB IC20, at 0.5 µM",-8.36% and -5.68% and -25.9%
same,inhibition,"[7]; measured here: with BGB IC20, at 5 µM",-24.1% and 8.44% and -2.25%
same,inhibition,"[7]; measured here: with cisplatin IC20, at 0.5 µM",-8.52% and 5.14% and 3.46%
same,inhibition,"[7]; measured here: with cisplatin IC20, at 5 µM",-29.8% and -39.5% and -46.8%
same,inhibition,"[7]; single agent, at 5 µM",1.63% and -7.42% and 3.8%
same,inhibition,[8]; at 0.5 µM,-36.8% (inactive) and -23.4% (inactive) and -51.4% (inactive)
same,inhibition,"[8]; measured here: combination with BGB at IC20, at 0.5 µM",-71.3% and -23.5% and -26.5%
same,inhibition,"[8]; measured here: combination with cisplatin at IC20, at 0.5 µM",-19% and -5.62% and -82%
same,inhibition,[9]; at 0.5 µM,-0.31% (inactive) and -9.88% (inactive) and -18.4% (inactive)
same,inhibition,"[9]; measured here: combo with BGB at IC20, at 0.5 µM",0.82% and -0.47% and -22%
same,inhibition,"[9]; measured here: combo with cisplatin at IC20, at 0.5 µM",-8.4% and -20.4% and -29.9%
same,inhibition,[10]; at 0.5 µM,3.12% (inactive) and 0.71% (inactive) and -1.11% (inactive)
same,inhibition,"[10]; measured here: inhibition with BGB combination, at 0.05 µM",-1.46% and -11.5% and -12.3%
same,inhibition,"[10]; measured here: inhibition with cisplatin combination, at 0.05 µM",-5.87% and -5.94% and -12.4%
same,inhibition,[11]; at 0.5 µM,-1.17% (inactive) and -17.8% (inactive) and -26.4% (inactive)
same,inhibition,[11]; [21],-1.41% and -14.7% and -24.5%
same,inhibition,[11]; [22],-64% and -69.6% and -24.6%
same,inhibition,[12]; at 0.5 µM,-4.41% (inactive) and -15.5% (inactive) and -5.43% (inactive)
same,inhibition,"[12]; measured here: BGB combination, at 0.5 µM",-3.67% and -13.7% and -14%
same,inhibition,"[12]; measured here: BGB combination, at 5 µM",-15.9% and -32.7% and -34.6%
same,inhibition,"[12]; measured here: cisplatin combination, at 0.5 µM",-8.29% and -33% and -6.83%
same,inhibition,"[12]; measured here: cisplatin combination, at 5 µM",-17.2% and -39.2% and -6.55%
same,inhibition,"[13]; BGB combination, concentration series, at 5 µM",-7.67% and -9.61% and 17%
same,inhibition,[13]; at 0.5 µM,1.59% (inactive) and -0.05% (inactive) and -1.7% (inactive)
same,inhibition,"[13]; cisplatin combination, concentration series, at 5 µM",16.4% and 6.78% and -0.772%
same,inhibition,[14]; at 0.5 µM,0.7% (inactive) and -7.07% (inactive) and 10.3% (inactive)
same,inhibition,"[14]; measured here: combo with BGB IC20, at 0.5 µM",-4.06% and -11% and -10.6%
same,inhibition,"[14]; measured here: combo with cisplatin IC20, at 0.5 µM",6.3% and -10.6% and 20.9%
same,inhibition,[15]; at 0.5 µM,-5% (inactive) and -17.7% (inactive) and -25% (inactive)
same,inhibition,"[15]; cisplatin combination, at 0.5 µM",-11% and 0.828% and -68.7%
same,inhibition,"[15]; cisplatin combination, at 5 µM",-4.17% and -13.1% and -46%
same,inhibition,"[15]; measured here: BGB IC40 combination 0.05 uM, at 0.05 µM",25% and 2.93% and -19.8%
same,inhibition,"[15]; single agent, at 5 µM",-11.5% and -8.61% and -15%
same,inhibition,[16]; at 0.5 µM,-10.8% (inactive) and -26% (inactive) and -30.1% (inactive)
same,inhibition,"[16]; cisplatin combo, at 5 µM",-47.6% and -22.2% and -34.1%
same,inhibition,"[16]; measured here: BGB IC40 combination, at 0.05 µM",1.7% and -24.6% and -7.83%
same,inhibition,[16]; [21],-0.146% and -31.4% and -63.1%
same,inhibition,"[16]; single agent, at 5 µM",-17.1% and -32.1% and -45.8%
same,inhibition,[17]; at 0.5 µM,-19.1% (inactive) and 4.9% (inactive) and -4.49% (inactive)
same,inhibition,[17]; [19],-45.9% and 5.19% and -19.6%
same,inhibition,[17]; [20],-8.03% and 2.6% and 1.49%
same,inhibition,"[17]; single agent, at 0.05 µM",18.8% and -30.7% and 29.1%
same,inhibition,"[17]; single agent, at 5 µM",-20.3% and -21.7% and -53.8%
